Each structure is given as a SMILES string. Hit rate of the full screen: of about 420,000 compounds, about 64,000 (15%) were called active. Inconclusive results (about 27%) are left out. Calls follow the shape of the dose curve; as a rule, active = well fitted inhibition curve with a large enough effect; inconclusive = small, poorly fitted or top-dose-only effect; inactive = flat fitted curve, though single readings scatter. Not all results are given here.

Consider 29 compounds from PubChem BioAssay AID686978 (National Center for Advancing Translational Sciences (NCATS), 2013).
% is scaled to controls: 0 for no effect and ±100 for the full control effect; potency is read from the fitted curve at half-maximal effect.

The nature of this experiment: qHTS for Inhibitors of human tyrosyl-DNA phosphodiesterase 1 (TDP1): qHTS in cells in absence of CPT. Also: nearly all actives have a fitted effect of over 55% in size. As to conditions: DT40 Tdp1-/- hTDP1 cells, no CPT, ATP luminescence, 48 h; activity change, negative = growth inhibition: at 46.2 µM (top of the series). In short, it runs like this: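 Chicken DT40 Tdp1-/- cells stably complemented with human TDP1 were seeded at 400 cells/well with DMSO in place of 20 nM camptothecin. After compound pinning, cells grew at least 48 hr at 37 °C; viability read by CellTiter-Glo luminescence.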
In the case of `O=C(O)C1CCCCC1C(=O)Nc1ccc(Cl)cc1` (centres undefined), the “activity change, negative = growth inhibition” value is -8.69% (inactive).
For `Cc1cccc(NC(=O)C2CC(=O)OC23CCCC3)c1` (centres undefined), the “activity change, negative = growth inhibition” value was 15.3% (inactive).
Still for that read-out and setting: for `COc1ccccc1C(=O)NC(CCSC)C(=O)N1CCN(C(C)=O)CC1` (centres undefined) the value was 9.07% (inactive).
As for `CC(=O)Nc1ccc(-c2csc(NC(=O)Nc3ccccc3)n2)cc1`, the Potency is 1.16 µM (active).
With `CC1CCCCN1Cc1c(O)ccc2c(=O)c(-c3cccc(Cl)c3)c(C(F)(F)F)oc12` (centres undefined), the “activity change, negative = growth inhibition” value was -9.1% (inactive).
`COC(=O)c1cn(C(=O)c2ccc(Cl)cc2)c2ccccc12`: the “activity change, negative = growth inhibition” value is -12.8% (inactive).
Take `COc1cccc(NC(=O)C2(C)CCN2Cc2ccccc2Cl)c1` (centres undefined): the Potency was 25.9 µM (active).
For `CCCCn1c(SCC(=O)NCC2CCCO2)nc2ccc(N3CCOCC3)cc2c1=O` (centres undefined), the “activity change, negative = growth inhibition” value is -12.7% (inactive).
Turning to `NS(=O)(=O)c1ccc2nc(NC(=O)COc3ccccc3)sc2c1`, the “activity change, negative = growth inhibition” value was -0.0254% (inactive).
Take `C/C(N)=C(/C#N)C(=O)COC(=O)CNS(=O)(=O)c1ccc(C)cc1`: the “activity change, negative = growth inhibition” value is -4.68% (inactive).
The same measure, in the same setting: for `CC1(C)CC(=O)C2=C(C1)N=C1SCCC(=O)N1C2c1ccc(C(F)(F)F)cc1` (centres undefined) the value was -20.3% (inactive); for `Fc1ccc(COc2ccc(-c3nnco3)cc2)cc1`, -10.2% (inactive).
As for `O=S(=O)(c1ccc2nc(N3CCN(c4cccc(Cl)c4)CC3)ccc2c1)N1CCCCC1`, the “activity change, negative = growth inhibition” value was -1.01% (inactive).
With `COc1ccc(-c2[nH]c3c(c2-c2c(-n4cccc4)n(C)c(=O)n(C)c2=O)c(=O)n(C)c(=O)n3C)cc1`, the “activity change, negative = growth inhibition” value was -7.33% (inactive).
For `CCc1ccc2nc3sc(C(=O)Nc4nnc(CC)s4)c(N)c3cc2c1`, the Potency was 18.4 µM (active).
In the case of `Cc1ccc(N(C(=O)c2sc(C)nc2C)C(C(=O)NC(C)(C)C)c2ccncc2)cc1` (centres undefined), the “activity change, negative = growth inhibition” value was -7.84% (inactive).
Consider `COc1ccc2nc(N3C(=O)C(O)=C(C(=O)c4ccco4)C3c3ccco3)sc2c1` (centres undefined), for which the “activity change, negative = growth inhibition” value is -10.9% (inactive).
As for `CC(Sc1nncs1)C(=O)NCc1ccc2c(c1)OCO2` (centres undefined), the “activity change, negative = growth inhibition” value is -15.6% (inactive).
The same measure, in the same setting: for `Cc1cc(C(=O)Nc2c(C)n(C)n(-c3ccccc3)c2=O)cs1` the value was -6.58% (inactive); for `O=C(OCCOCn1cc(Br)c(=O)[nH]c1=O)c1ccccc1`, -9.32% (inactive); for `COc1ccccc1-c1nnc(SCC(=O)Nc2ccccc2)o1`, -5.16% (inactive).
Take `CCOc1ccc(CCNC(=O)c2cc3c(=O)n(C)c4ccccc4c3n2C)cc1`: the Potency is 14.6 µM (active).
In the case of `CCOc1cc(N2CCOCC2)c(OCC)cc1NC(=O)c1ccc(C)s1`, the Potency is 2.06 µM (active).
On to `COc1ccc(/C=N/NC(=O)c2ccccc2)cc1OS(=O)(=O)c1ccccc1`, for which the Potency was 13 µM (active).
As to `Cc1ccc(C(=O)N2CCCC(c3ccccc3)=N2)cc1`, the “activity change, negative = growth inhibition” value is -9.77% (inactive).
As to `COc1ccc(-c2cc(=O)oc3cc(OC(C)C(=O)NCC4CCC(C(=O)O)CC4)ccc23)cc1` (centres undefined), the “activity change, negative = growth inhibition” value was -16.3% (inactive).
With `Cc1ccc(S(=O)(=O)C(C#N)c2nc3ccccc3nc2N2CCCC2)cc1C` (centres undefined), the “activity change, negative = growth inhibition” value is -22.9% (inactive).
With `COc1ccc(C(=O)Nc2ccc(C3(C#N)CCCC3)cc2)cc1OC`, the Potency was 23.1 µM (active).
On to `CCN(CC)c1ccc(/C=N/Nc2nc(C)cc(C)n2)c(O)c1`, for which the Potency was 3.26 µM (active).
